# Results reported in PubChem BioAssay (NCI).
# About 79,000 compounds went through this panel and 15% of them were active in at least one assay; those are over-represented in the sample as a whole. Unmarked numbers belong to inactive results. Active and inactive are the calls of the source. No stated cut-off is given here; in the data, active means growth inhibition above about 70%; inactive means the rest.
# How the values were obtained:
# [1] = NCI Yeast Anticancer Drug Screen. Data for the rad52 strain (AID 147);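 further: 0% = growth of vehicle-treated control cultures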; details: S. cerevisiae rad52 mutant growth inhibition, hits give high values
# Procedure, shortened: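 Measured: yeast growth inhibition. System: strain with a defined DNA damage repair alteration. Reference: vehicle-treated control cultures.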
# [2] = NCI Yeast Anticancer Drug Screen. Data for the wt1 strain (AID 149);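 further: 0% = growth of vehicle-treated wt1 cultures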; details: S. cerevisiae wt1 strain (SPY 50644) growth inhibition, hits give high values
# Procedure, shortened: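 Vehicle-normalised growth inhibition; strain wt1; compound exposure.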
# [3] = NCI Yeast Anticancer Drug Screen. Data for the rad50EPP+ strain (AID 151);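 further: 0% = growth of vehicle-treated control cultures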; details: S. cerevisiae rad50 mutant strain, hits give high values
# Procedure, shortened: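 One strain with a rad50 alteration (rad50EPP+) was compound-treated, its growth then compared to that of vehicle controls.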
# [4] = NCI Yeast Anticancer Drug Screen. Data for the mgt1 strain (AID 153); details: S. cerevisiae mgt1 mutant growth inhibition, hits give high values
# Procedure, shortened: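 After exposure of the mgt1 yeast mutant to compound, growth was measured and reported as inhibition compared with vehicle controls.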
# [5] = NCI Yeast Anticancer Drug Screen. Data for the rad50 strain (AID 155);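 further: 0% = growth of vehicle-only cultures of the same strain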; details: S. cerevisiae rad50 strain growth inhibition, hits give high values
# Procedure, shortened: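 A DNA repair-deficient yeast mutant serves as the test organism; compound-induced growth inhibition is calculated against vehicle-treated cells.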
# [6] = NCI Yeast Anticancer Drug Screen. Data for the mec2-1 strain (AID 157); details: S. cerevisiae mec2-1 strain, hits give high values
# Procedure, shortened: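 Test agents were screened against the mec2-1 yeast strain, with defined DNA repair or cell cycle alteration. Growth was scored as inhibition against vehicle-only controls.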
# [7] = NCI Yeast Anticancer Drug Screen. Data for the rad14 strain (AID 159);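 further: 0% = growth of vehicle-treated control cultures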; details: S. cerevisiae rad14 strain growth inhibition, hits give high values
# Procedure, shortened: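 Vehicle-treated cultures served as the baseline for growth inhibition of a DNA repair-mutant yeast strain exposed to each compound.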
# [8] = NCI Yeast Anticancer Drug Screen. Data for the sgs1 mgt1 strain (AID 161);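 further: 0% = growth of cultures given vehicle only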; details: S. cerevisiae sgs1 mgt1 strain, hits give high values
# Procedure, shortened: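 Mutant yeast exposed to compound; growth scored against vehicle-only wells.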
# [9] = NCI Yeast Anticancer Drug Screen. Data for the CLN2oe strain (AID 163);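 further: 0% = growth of vehicle-only control cultures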; details: S. cerevisiae CLN2oe strain, hits give high values
# Procedure, shortened: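 Here, growth inhibition in a cell-cycle-altered yeast strain after compound exposure was quantified against vehicle control growth.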
# [10] = NCI Yeast Anticancer Drug Screen. Data for the cln2 rad14 strain (AID 165);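 further: 0% = growth equal to vehicle treated cultures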; details: S. cerevisiae cln2 rad14 strain, hits give high values
# Procedure, shortened: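 Growth of compound-exposed yeast (cln2 rad14 genotype) measured and expressed as inhibition relative to vehicle.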
# [11] = NCI Yeast Anticancer Drug Screen. Data for the bub3 strain (AID 167); details: S. cerevisiae bub3 mutant strain, hits give high values
# Procedure, shortened: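 Inhibition values come from growth of compound-treated mutant yeast normalised to vehicle-treated controls.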
# [12] = NCI Yeast Anticancer Drug Screen. Data for the wt2 strain (AID 169);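 further: 0% = growth of vehicle-treated yeast cultures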; details: S. cerevisiae wt2 strain growth inhibition, hits give high values
# Procedure, shortened: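 Genetically defined yeast strains from a DNA-repair/cell-cycle panel were used. Compound-exposed yeast growth was measured, and the inhibition was calculated relative to vehicle treatment.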
# [13] = NCI Yeast Anticancer Drug Screen. Data for the mlh1 strain (AID 171);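 further: 0% = growth of vehicle-treated control cultures of the same strain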; details: S. cerevisiae mlh1 strain growth inhibition, hits give high values
# Procedure, shortened: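 Here the genetically defined yeast mutant is grown with each compound, and the extent to which its growth falls below that of vehicle-exposed cells is reported.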
# [14] = NCI Yeast Anticancer Drug Screen. Data for the sgs1 strain (AID 173);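 further: 0% = growth of vehicle-only control cultures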; details: S. cerevisiae sgs1 mutant, hits give high values
# Procedure, shortened: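 Relative growth inhibition, referenced to vehicle, was determined in a yeast strain with a defined alteration affecting DNA damage repair or cell cycle control after compound exposure.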
# [15] = NCI Yeast Anticancer Drug Screen. Data for the mlh1 rad18 strain (AID 175); details: S. cerevisiae mlh1 rad18 strain growth inhibition, hits give high values
# Procedure, shortened: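 In this whole-cell yeast screen, a strain with altered DNA damage repair is challenged with compound, and its growth is measured against matched vehicle-treated controls.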
# [16] = NCI Yeast Anticancer Drug Screen. Data for the rad18 strain (AID 177); details: S. cerevisiae rad18 mutant growth inhibition, hits give high values
# Procedure, shortened: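 Screen uses a yeast strain with a defined lesion in DNA damage repair; compound effect is read as loss of growth compared to untreated vehicle cultures.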
# [17] = at 5.0 µM (retest, dose inferred, filed as 0.5)
# [18] = at 50.0 µM (retest, dose inferred, filed as 5.0)
smiles,measurement,setting,value
CC(C)c1ccccc1NC(=O)/C(Cl)=C(\Cl)C(=O)O,growth inhibition,[1]; at 1.2 µM,0%
same,growth inhibition,[1]; at 3.7 µM,1%
same,growth inhibition,[1]; at 11.0 µM,0%
same,growth inhibition,[1]; at 33.0 µM,5%
same,growth inhibition,[1]; at 100.0 µM,99% (active)
same,growth inhibition,[2]; at 1.2 µM,-1%
same,growth inhibition,[2]; at 3.7 µM,-1%
same,growth inhibition,[2]; at 11.0 µM,-1%
same,growth inhibition,[2]; at 33.0 µM,1%
same,growth inhibition,[2]; at 100.0 µM,59%
same,growth inhibition,[3]; at 1.2 µM,2%
same,growth inhibition,[3]; at 3.7 µM,4%
same,growth inhibition,[3]; at 11.0 µM,7%
same,growth inhibition,[3]; at 33.0 µM,21%
same,growth inhibition,[3]; at 100.0 µM,99% (active)
same,growth inhibition,[4]; at 1.2 µM,1%
same,growth inhibition,[4]; at 3.7 µM,3%
same,growth inhibition,[4]; at 11.0 µM,5%
same,growth inhibition,[4]; at 33.0 µM,8%
same,growth inhibition,[4]; at 100.0 µM,94% (active)
same,growth inhibition,[5]; at 1.2 µM,0%
same,growth inhibition,[5]; at 3.7 µM,0%
same,growth inhibition,[5]; [17],0%
same,growth inhibition,[5]; at 11.0 µM,-2%
same,growth inhibition,[5]; at 33.0 µM,11%
same,growth inhibition,[5]; [18],82% (active)
same,growth inhibition,[5]; at 50.0 µM,30.1%
same,growth inhibition,[5]; at 100.0 µM,98% (active)
same,growth inhibition,[6]; at 1.2 µM,1%
same,growth inhibition,[6]; at 3.7 µM,0%
same,growth inhibition,[6]; [17],26%
same,growth inhibition,[6]; at 11.0 µM,1%
same,growth inhibition,[6]; at 33.0 µM,7%
same,growth inhibition,[6]; [18],27%
same,growth inhibition,[6]; at 50.0 µM,6.85%
same,growth inhibition,[6]; at 100.0 µM,99% (active)
same,growth inhibition,[7]; at 1.2 µM,2%
same,growth inhibition,[7]; at 3.7 µM,2%
same,growth inhibition,[7]; at 11.0 µM,4%
same,growth inhibition,[7]; at 33.0 µM,6%
same,growth inhibition,[7]; at 100.0 µM,93% (active)
same,growth inhibition,[8]; [17],-12%
same,growth inhibition,[8]; [18],16%
same,growth inhibition,[8]; at 50.0 µM,2.4%
same,growth inhibition,[9]; at 1.2 µM,1%
same,growth inhibition,[9]; at 3.7 µM,6%
same,growth inhibition,[9]; at 11.0 µM,5%
same,growth inhibition,[9]; at 33.0 µM,2%
same,growth inhibition,[9]; at 100.0 µM,82% (active)
same,growth inhibition,[10]; [17],13%
same,growth inhibition,[10]; [18],63%
same,growth inhibition,[10]; at 50.0 µM,51.6%
same,growth inhibition,[11]; at 1.2 µM,0%
same,growth inhibition,[11]; at 3.7 µM,1%
same,growth inhibition,[11]; [17],9%
same,growth inhibition,[11]; at 11.0 µM,5%
same,growth inhibition,[11]; at 33.0 µM,7%
same,growth inhibition,[11]; [18],77% (active)
same,growth inhibition,[11]; at 50.0 µM,8.1%
same,growth inhibition,[11]; at 100.0 µM,97% (active)
same,growth inhibition,[12]; at 1.2 µM,1%
same,growth inhibition,[12]; at 3.7 µM,0%
same,growth inhibition,[12]; at 11.0 µM,0%
same,growth inhibition,[12]; at 33.0 µM,4%
same,growth inhibition,[12]; at 100.0 µM,88% (active)
same,growth inhibition,[13]; at 1.2 µM,-1%
same,growth inhibition,[13]; at 3.7 µM,1%
same,growth inhibition,[13]; at 11.0 µM,2%
same,growth inhibition,[13]; at 33.0 µM,4%
same,growth inhibition,[13]; at 100.0 µM,66%
same,growth inhibition,[14]; at 1.2 µM,2%
same,growth inhibition,[14]; at 3.7 µM,4%
same,growth inhibition,[14]; at 11.0 µM,5%
same,growth inhibition,[14]; at 33.0 µM,12%
same,growth inhibition,[14]; at 100.0 µM,96% (active)
same,growth inhibition,[15]; [17],21%
same,growth inhibition,[15]; [18],28%
same,growth inhibition,[15]; at 50.0 µM,11.9%
same,growth inhibition,[16]; at 1.2 µM,0%
same,growth inhibition,[16]; at 3.7 µM,0%
same,growth inhibition,[16]; at 11.0 µM,1%
same,growth inhibition,[16]; at 33.0 µM,8%
same,growth inhibition,[16]; at 100.0 µM,98% (active)
O=[N+]([O-])c1cc(CCl)ccc1CCl,growth inhibition,[1]; at 1.2 µM,6%
same,growth inhibition,[1]; at 3.7 µM,11%
same,growth inhibition,[1]; at 11.0 µM,69%
same,growth inhibition,[1]; at 33.0 µM,95% (active)
same,growth inhibition,[1]; at 100.0 µM,97% (active)
same,growth inhibition,[2]; at 1.2 µM,2%
same,growth inhibition,[2]; at 3.7 µM,8%
same,growth inhibition,[2]; at 11.0 µM,30%
same,growth inhibition,[2]; at 33.0 µM,93% (active)
same,growth inhibition,[2]; at 100.0 µM,97% (active)
same,growth inhibition,[3]; at 1.2 µM,16%
same,growth inhibition,[3]; at 3.7 µM,44%
same,growth inhibition,[3]; at 11.0 µM,89% (active)
same,growth inhibition,[3]; at 33.0 µM,97% (active)
same,growth inhibition,[3]; at 100.0 µM,98% (active)
same,growth inhibition,[4]; at 1.2 µM,4%
same,growth inhibition,[4]; at 3.7 µM,2%
same,growth inhibition,[4]; at 11.0 µM,25%
same,growth inhibition,[4]; at 33.0 µM,90% (active)
same,growth inhibition,[4]; at 100.0 µM,97% (active)
same,growth inhibition,[5]; at 1.2 µM,7%
same,growth inhibition,[5]; at 3.7 µM,20%
same,growth inhibition,[5]; [17],-3%
same,growth inhibition,[5]; at 11.0 µM,84% (active)
same,growth inhibition,[5]; at 33.0 µM,97% (active)
same,growth inhibition,[5]; [18],98% (active)
same,growth inhibition,[5]; at 50.0 µM,99.1% (active)
same,growth inhibition,[5]; at 100.0 µM,97% (active)
same,growth inhibition,[6]; at 1.2 µM,3%
same,growth inhibition,[6]; at 3.7 µM,6%
same,growth inhibition,[6]; [17],-7%
same,growth inhibition,[6]; at 11.0 µM,37%
same,growth inhibition,[6]; at 33.0 µM,93% (active)
same,growth inhibition,[6]; [18],97% (active)
same,growth inhibition,[6]; at 50.0 µM,98.9% (active)
same,growth inhibition,[6]; at 100.0 µM,98% (active)
same,growth inhibition,[7]; at 1.2 µM,8%
same,growth inhibition,[7]; at 3.7 µM,13%
same,growth inhibition,[7]; at 11.0 µM,38%
same,growth inhibition,[7]; at 33.0 µM,95% (active)
same,growth inhibition,[7]; at 100.0 µM,97% (active)
same,growth inhibition,[8]; [17],4%
same,growth inhibition,[8]; [18],98% (active)
same,growth inhibition,[8]; at 50.0 µM,98.5% (active)
same,growth inhibition,[9]; at 1.2 µM,10%
same,growth inhibition,[9]; at 3.7 µM,15%
same,growth inhibition,[9]; at 11.0 µM,48%
same,growth inhibition,[9]; at 33.0 µM,94% (active)
same,growth inhibition,[9]; at 100.0 µM,97% (active)
same,growth inhibition,[10]; [17],57%
same,growth inhibition,[10]; [18],97% (active)
same,growth inhibition,[10]; at 50.0 µM,98.3% (active)
same,growth inhibition,[11]; at 1.2 µM,-18%
same,growth inhibition,[11]; at 3.7 µM,2%
same,growth inhibition,[11]; [17],-17%
same,growth inhibition,[11]; at 11.0 µM,46%
same,growth inhibition,[11]; at 33.0 µM,92% (active)
same,growth inhibition,[11]; [18],97% (active)
same,growth inhibition,[11]; at 50.0 µM,99.4% (active)
same,growth inhibition,[11]; at 100.0 µM,97% (active)
same,growth inhibition,[12]; at 1.2 µM,3%
same,growth inhibition,[12]; at 3.7 µM,15%
same,growth inhibition,[12]; at 11.0 µM,54%
same,growth inhibition,[12]; at 33.0 µM,96% (active)
same,growth inhibition,[12]; at 100.0 µM,99% (active)
same,growth inhibition,[13]; at 1.2 µM,4%
same,growth inhibition,[13]; at 3.7 µM,13%
same,growth inhibition,[13]; at 11.0 µM,58%
same,growth inhibition,[13]; at 33.0 µM,95% (active)
same,growth inhibition,[13]; at 100.0 µM,98% (active)
same,growth inhibition,[14]; at 1.2 µM,11%
same,growth inhibition,[14]; at 3.7 µM,28%
same,growth inhibition,[14]; at 11.0 µM,79% (active)
same,growth inhibition,[14]; at 33.0 µM,96% (active)
same,growth inhibition,[14]; at 100.0 µM,98% (active)
same,growth inhibition,[15]; [17],38%
same,growth inhibition,[15]; [18],99% (active)
same,growth inhibition,[15]; at 50.0 µM,99% (active)
same,growth inhibition,[16]; at 1.2 µM,32%
same,growth inhibition,[16]; at 3.7 µM,66%
same,growth inhibition,[16]; at 11.0 µM,94% (active)
same,growth inhibition,[16]; at 33.0 µM,98% (active)
same,growth inhibition,[16]; at 100.0 µM,97% (active)
